Inconclusive results are not listed. Active and inactive are the calls of the source. Rule for the calls: active = hit-call score of the fitted dose curve at least 0.9, where 1 is the maximum; inconclusive = response in the unintended direction; inactive = score below 0.9.

Test [1] can be described thus: Tanguay_ZF_120hpf_MORT_legacy: (Legacy) Oregon State University Tanguay Lab 120 Hour Post-fertilization zebrafish Assay for Mortality (AID 2283633). In outline: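 5D WT zebrafish, chorion removed 4 hpf; 1 embryo/well from 6 hpf; static exposure to 120 hpf, 28C, dark, sealed. Final DMSO 0.64%. Readout: binary mortality, brightfield, 24 + 120 hpf; DMSO as negative control.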

A short description of test [2]: Tanguay_ZF_120hpf_YSE_legacy: (Legacy) Oregon State University Tanguay Lab 120 Hour Post-fertilization zebrafish Assay for Yolk Sac Edema (AID 2283634). In outline: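 Dechorionate (pronase, 4 hpf) → place one 6 hpf embryo per well → static compound exposure, sealed and foil-covered, 28C, to 120 hpf → record yolk sac edema as present or absent. Final DMSO 0.64%.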

Test [3] can be described thus: Tanguay_ZF_120hpf_AXIS_legacy: (Legacy) Oregon State University Tanguay Lab 120 Hour Post-fertilization zebrafish Assay for Body Axis Malformation (AID 2283635). In outline: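 Chorion is removed with pronase at 4 hpf, then single 6 hpf embryos are dosed (final DMSO 0.64%) and held statically at 28C in sealed, foil-covered plates. At 120 hpf body axis malformation is recorded as present or absent.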

Test [4] can be described thus: Tanguay_ZF_120hpf_EYE_legacy: (Legacy) Oregon State University Tanguay Lab 120 Hour Post-fertilization zebrafish Assay for Eye Malformation (AID 2283636). A digest of the protocol: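 Read-out is binary presence or absence of eye malformation, scored by brightfield microscopy at 120 hpf. Single larvae were exposed from 6 hpf in embryo medium containing 0.64% DMSO, with DMSO as baseline.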

A short description of test [5]: Tanguay_ZF_120hpf_SNOU_legacy: (Legacy) Oregon State University Tanguay Lab 120 Hour Post-fertilization zebrafish Assay for Snout Malformation (AID 2283637). A digest of the protocol:
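Snout malformation read as a yes/no call on brightfield images of 120 hpf larvae (Tropical 5D strain). Static exposure began at 6 hpf on dechorionated embryos in 0.64% DMSO, with gain of signal analysed versus DMSO controls.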

Test [6] can be described thus: Tanguay_ZF_120hpf_JAW_legacy: (Legacy) Oregon State University Tanguay Lab 120 Hour Post-fertilization zebrafish Assay for Jaw Malformation (AID 2283638). In outline:
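Steps: dechorionate 4 hpf embryos (pronase); plate 1/well at 6 hpf; add test chemical, 0.64% DMSO final; seal, cover, hold at 28C statically to 120 hpf; score jaw defect presence/absence microscopically. Dead embryos not scored.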

The nature of test [7]: Tanguay_ZF_120hpf_OTIC_legacy: (Legacy) Oregon State University Tanguay Lab 120 Hour Post-fertilization zebrafish Assay for Otic Vesicle Malformation (AID 2283639). A digest of the protocol:
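Otic vesicle malformation is read as a yes/no morphology call at 120 hpf. Exposure is static at 28C with 0.64% (vol/vol) DMSO; embryos that die are excluded from non-mortality endpoints.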

Test [8] in a line: Tanguay_ZF_120hpf_PE_legacy: (Legacy) Oregon State University Tanguay Lab 120 Hour Post-fertilization zebrafish Assay for Pericardial Edema (AID 2283640). In outline:
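Embryos from wild-type 5D adults were staged, then dosed in 0.64% DMSO. They were kept sealed in the dark at 28C until 120 hpf. Pericardial edema was then recorded as present or absent.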

The nature of test [9]: Tanguay_ZF_120hpf_BRAI_legacy: (Legacy) Oregon State University Tanguay Lab 120 Hour Post-fertilization zebrafish Assay for Brain Malformation (AID 2283641). A digest of the protocol:
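Wild-type 5D larvae, static waterborne exposure to 120 hpf, 28C, 0.64% v/v DMSO. Brightfield scoring of brain defects, binary; dead embryos excluded. Positive ctrl 5uM trimethyltin chloride.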

Test [10] can be described thus: Tanguay_ZF_120hpf_SOMI_legacy: (Legacy) Oregon State University Tanguay Lab 120 Hour Post-fertilization zebrafish Assay for Somite Malformation (AID 2283647). A digest of the protocol:
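Read-out: presence or absence of somite malformation in 120 hpf larvae, gain-of-signal relative to DMSO baseline. Embryos lacked chorion (pronase, 4 hpf) and were exposed statically from 6 hpf at 28C; dead larvae not scored.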

Test [11] in a line: Tanguay_ZF_120hpf_PFIN_legacy: (Legacy) Oregon State University Tanguay Lab 120 Hour Post-fertilization zebrafish Assay for Pectoral Fin Malformation (AID 2283648).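 Note: each larva judged yes or no for fin defect by brightfield with dead larvae skipped.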 A digest of the protocol:
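5D WT zebrafish; pronase dechorionation 4 hpf; 1 embryo/well at 6 hpf; static exposure to 120 hpf, 28C, sealed, foil-covered; final DMSO 0.64% v/v; 5 uM trimethyltin chloride positive control; fin defect scored yes/no.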

A short description of test [12]: Tanguay_ZF_120hpf_PIG_legacy: (Legacy) Oregon State University Tanguay Lab 120 Hour Post-fertilization zebrafish Assay for Pigmentation Malformation (AID 2283650). In outline:
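Pronase dechorionation at 4 hpf; embryos plated at 6 hpf, one per well; static exposure, sealed and foil-covered, 28C, to 120 hpf; pigmentation read by brightfield, binary; DMSO 0.64% baseline, 5uM trimethyltin chloride positive control.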

A short description of test [13]: Tanguay_ZF_120hpf_CIRC_legacy: (Legacy) Oregon State University Tanguay Lab 120 Hour Post-fertilization zebrafish Assay for Circulatory Malformation (AID 2283651). In outline:
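Using wild-type Tropical 5D zebrafish, we exposed dechorionated embryos from 6 to 120 hpf in embryo medium with 0.64% DMSO. Circulatory defects were scored as present or absent; 5uM trimethyltin chloride served as positive control.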

The nature of test [14]: Tanguay_ZF_120hpf_SWIM_legacy: (Legacy) Oregon State University Tanguay Lab 120 Hour Post-fertilization zebrafish Assay for Swim Bladder Malformation (AID 2283654).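 Note: swim bladder malformation in each larva scored yes or no under brightfield.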 In outline: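 Embryos lacking chorions were exposed individually and statically to test chemical from 6 to 120 hpf at 28C, with 0.64% DMSO as vehicle. At 120 hpf, swim bladder malformation was recorded as present or absent by brightfield microscopy.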

Test [15] is described as follows: Tanguay_ZF_120hpf_TRUN_legacy: (Legacy) Oregon State University Tanguay Lab 120 Hour Post-fertilization zebrafish Assay for Truncated Body (AID 2283655). A digest of the protocol: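 Truncated body is recorded as a binary endpoint at 120 hpf by brightfield imaging of wild-type 5D larvae. Exposure runs statically from 6 hpf at 28C with 0.64% DMSO; embryos dying earlier are not scored.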

The nature of test [16]: Tanguay_ZF_120hpf_NC_legacy: (Legacy) Oregon State University Tanguay Lab 120 Hour Post-fertilization zebrafish Assay for Notochord and Tail Malformation (AID 2283656). A digest of the protocol: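 Dechorionated 5D zebrafish, 1/well from 6 hpf; static exposure to 120 hpf, 28C, sealed, dark; final DMSO 0.64% v/v. NC scored binary (present/absent); dead embryos not scored. Fit vs DMSO baseline, gain direction.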

In test [17] the target is Cellular tumor antigen p53 (Homo sapiens) (UniProt P04637). The experiment in a line: TOX21_p53_BLA_p4_ratio: Tox21 HCT-116 p53 Agonism Beta-lactamase Assay, Ratio, Phase 4 (AID 2283601). In outline: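 Signal is the blue/green (460nm/530nm) ratio of cleaved versus uncleaved CCF4-AM substrate, read after 2 h substrate loading. Cells were HCT116 carrying the p53-responsive beta-lactamase reporter, dosed 16 h at 37C, 5% CO2; CellTiter-Glo measured in parallel.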
Sequence of Cellular tumor antigen p53 (Homo sapiens) (P04637 whole entry, looked up): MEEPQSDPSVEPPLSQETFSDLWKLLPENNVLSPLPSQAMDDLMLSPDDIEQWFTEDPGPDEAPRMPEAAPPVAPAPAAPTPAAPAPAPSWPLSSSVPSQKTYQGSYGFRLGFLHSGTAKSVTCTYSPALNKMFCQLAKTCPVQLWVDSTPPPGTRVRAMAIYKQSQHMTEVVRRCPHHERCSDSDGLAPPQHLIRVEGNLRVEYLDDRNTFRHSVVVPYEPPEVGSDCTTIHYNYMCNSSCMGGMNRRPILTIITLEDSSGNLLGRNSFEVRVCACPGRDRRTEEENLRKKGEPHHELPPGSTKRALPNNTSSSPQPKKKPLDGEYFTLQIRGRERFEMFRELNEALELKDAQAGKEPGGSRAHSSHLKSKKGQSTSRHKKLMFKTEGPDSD

Test [18] in a line: Tanguay_ZF_120hpf_CFIN_legacy: (Legacy) Oregon State University Tanguay Lab 120 Hour Post-fertilization zebrafish Assay for Caudal Fin Malformation (AID 2283649). A digest of the protocol: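 Binary presence or absence of caudal fin malformation at 120 hpf, read by brightfield microscopy, with DMSO as baseline. Larvae came from 5D wild-type embryos exposed statically from 6 hpf at 28C after pronase dechorionation.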

As to `Cc1cnc(C2=NC(C)(C(C)C)C(=O)N2)c(C(=O)O)c1` (stereo not drawn), the call in test [1], in test [2], in test [3], in test [4], in [5] and in test [6] was inactive. Also, the call in test [7], in [8], in test [9], in test [10], in test [11] and in test [12] was inactive. The molecule was classed as inactive in [13], in test [14], in test [15] and in test [16].

For the molecule `COCC(=O)N(c1c(C)cccc1C)C(C)C(=O)OC` (stereo not drawn), the outcome in test [17], in [1], in test [2], in [3], in [5] and in test [6] was inactive. Moreover, the molecule was classed as inactive in [8], in [9], in [10], in [18], in test [12] and in test [13]. Besides, the outcome in test [14] and in [15] was inactive.

Regarding `CC1(C)CCC(=Cc2ccc(Cl)cc2)C1(O)Cn1cncn1` (stereo not drawn), the outcome in [17], in [1], in test [2], in [3], in [4] and in test [6] was inactive. For the same molecule, the outcome in test [7], in test [8], in [9], in test [11], in test [18] and in test [13] was inactive. In addition, the molecule was classed as inactive in test [14], in [15] and in [16].

With `CCOC(=O)C(C)OC(=O)c1cc(Oc2ccc(C(F)(F)F)cc2Cl)ccc1[N+](=O)[O-]` (stereo not drawn), the outcome in [17], in test [1], in test [2], in test [3], in test [4] and in test [7] was inactive. Moreover, the result in test [8], in test [9], in test [10], in test [11], in test [18] and in test [13] was inactive. For the same molecule, the outcome in test [14], in [15] and in [16] was inactive.

Take `CNC(=O)N(C)c1nnc(C(C)(C)C)s1`: the outcome in test [17], in test [1], in test [4], in test [5], in test [6] and in test [7] was inactive. Moreover, the result in test [8], in [9], in test [10], in [11], in [18] and in [12] was inactive. For the same molecule, the result in test [13], in test [14] and in test [15] was inactive.

`C=C(C)CN(CC)c1c([N+](=O)[O-])cc(C(F)(F)F)cc1[N+](=O)[O-]`: in test [17], the concentration at half-maximal activity (AC50) (commonly the concentration at which the activity in the assay is half-maximal) is 0.117 nM (active). The result in [1], in [2], in [3], in [5], in [6] and in test [7] was inactive. The molecule was called inactive in test [8], in test [9], in test [10], in test [11], in [12] and in test [13]. Besides, the result in test [14], in [15] and in [16] was inactive.

For the molecule `COC(=O)c1c(C(F)F)nc(C(F)(F)F)c(C2=NCCS2)c1CC(C)C`, the result in test [17], in test [1], in [2], in test [3], in test [5] and in [6] was inactive. Further, the result in [7], in test [8], in test [9], in [10], in [11] and in test [18] was inactive. The outcome in [12], in [13], in test [14], in test [15] and in test [16] was inactive.

On to `O=c1n(Cl)c(=O)n(Cl)c(=O)n1Cl`, for which the outcome in test [17], in [1], in test [2], in test [3], in test [6] and in test [7] was inactive. Moreover, the result in test [8], in [9], in test [11], in [18], in [12] and in test [13] was inactive. Further, the molecule was called inactive in [14], in test [15] and in [16].

For the origin of these results see PubChem BioAssay (EPA / NIEHS).
